# Source: PubChem (several laboratories)
# MCL1-BIM inh – disrupts human MCL1 binding to BIM-BH3 peptide; GST-MCL1 / FITC-Bim-BH3 fluorescence polarization; hit rate 0.68% among 320,000; Q07820; inhibition, % at 10.9 µM; AID 2057;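 active means inhibition above the mean inhibition of all tested compounds plus 3 SD, set per campaign, cut at about 40% in these data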;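 further: 0% = DMSO wells and 100% = unlabeled Bim-BH3 peptide control; higher means more loss of mP so more displacement of Bim peptide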
# GLD-1 RNA inh – GLD-1-TGE RNA interaction inhibition (C. elegans); Q17339; purified GLD-1 + fluorescein TGE RNA, fluorescence polarization; hit rate 0.44% among 320,000; AID 2280; inhibition, % at 5.96 µM;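 active means percent inhibition above a per-plate cutoff, the plate mean of test compounds plus 3 SD, cut at about 30% in these data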;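 further: 0% = DMSO wells with GLD-1 and probe and 100% = wells lacking GLD-1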
# MEX-5 binding – C. elegans MEX-5 TCR-2 RNA binding activity | activity score (negative = inhibition of binding), % at 10 µM | MEX-5/FITC-TCR2 RNA binding, fluorescence polarization; stronger effect = lower value | Q9XUB2 | hit rate 0.38% among 300,000;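 active means inhibition past about -25% in most replicates, and total fluorescence under double the plate's negative control median, limit read from the data; inconclusive means replicates evenly split on the limit, or fluorescence at least double controls; inactive means too little inhibition in most replicates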;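 further: 0% = DMSO and -100% = 5 µM competing unlabeled TCR2 RNA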
# EBV gp42 block – inhibitors of Epstein-Barr virus glycoprotein 42 | Q1HVG2 | hit rate 0.42% among 220,000 | AID 1085 | inhibition, % (tested at 21.74 µM) | Fluorescence polarization binding assay, mP read-out; in the data active means inhibition above about 50%
# eLon inh – inhibitors of E. coli Lon protease; P0A9M0; purified E. coli Lon protease, fluorescence polarization; inhibition, % at 7.94 µM; hit rate 0.42% among 360,000; AID 602123; in the data active means inhibition above about 13%, passing the limit was not always enough;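 further: 0% = enzyme with probe and DMSO and 100% = no enzyme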
# Target sequence (P0A9M0 whole entry, looked up): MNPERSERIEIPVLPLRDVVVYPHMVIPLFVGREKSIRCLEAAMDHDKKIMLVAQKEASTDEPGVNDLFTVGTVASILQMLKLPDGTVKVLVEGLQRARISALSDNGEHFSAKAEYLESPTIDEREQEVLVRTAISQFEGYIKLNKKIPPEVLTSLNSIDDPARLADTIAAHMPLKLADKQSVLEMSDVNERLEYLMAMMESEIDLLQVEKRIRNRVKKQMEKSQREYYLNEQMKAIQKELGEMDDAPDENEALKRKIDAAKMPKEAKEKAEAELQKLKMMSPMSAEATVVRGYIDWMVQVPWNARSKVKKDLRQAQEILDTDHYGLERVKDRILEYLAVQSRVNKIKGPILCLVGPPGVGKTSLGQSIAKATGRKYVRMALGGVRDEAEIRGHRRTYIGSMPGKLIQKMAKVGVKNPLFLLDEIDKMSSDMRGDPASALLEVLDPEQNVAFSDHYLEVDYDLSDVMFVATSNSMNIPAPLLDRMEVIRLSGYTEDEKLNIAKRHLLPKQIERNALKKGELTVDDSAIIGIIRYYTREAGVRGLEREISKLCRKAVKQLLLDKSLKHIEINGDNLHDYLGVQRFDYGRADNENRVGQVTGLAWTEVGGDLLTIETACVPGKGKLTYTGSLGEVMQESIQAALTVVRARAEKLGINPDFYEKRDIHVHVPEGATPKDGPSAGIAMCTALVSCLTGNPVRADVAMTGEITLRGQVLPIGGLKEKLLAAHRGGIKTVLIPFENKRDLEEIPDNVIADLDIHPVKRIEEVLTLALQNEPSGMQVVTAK
# Bcl-xL primary – Bcl-xL (human) inhibition. GST-Bcl-xL / FITC-Bim BH3 peptide fluorescence polarization. Q07817. hit rate 0.7% among 320,000. inhibition, % at 10.9 µM;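 active means inhibition above the mean of all tested compounds plus 3 SD, cutoff set per campaign, cut at about 30% in these data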;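 further: 0% = DMSO wells and 100% = unlabeled Bim-BH3 peptide competitor; inhibitors lower millipolarization by displacing the labeled peptide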
# BCLXL inh confirm – Bcl-xL (human) inhibition, MCL1 counter-screen confirmation | shares compounds with MCL1-BIM inh | GST-Bcl-xL / FITC-Bim BH3 peptide FP binding | inhibition, % at 10.9 µM | hit rate 54% among 1,700;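 active means inhibition above a cutoff equal to the mean inhibition of all tested compounds plus 3 SD, cut at about 30% in these data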;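 further: 0% = DMSO wells and 100% = unlabeled Bim BH3 control peptide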
# MCL1 inh confirm – confirmation of human MCL1 and BIM-BH3 interaction inhibitors. shares compounds with MCL1-BIM inh. GST-MCL1 / FITC-Bim-BH3 fluorescence polarization. inhibition, % at 10.9 µM. hit rate 61% among 1,700. AID 2168;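 active means inhibition above the average of all tested compounds plus 3 SD, cut at about 40% in these data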;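 further: 0% = DMSO wells and 100% = unlabeled Bim-BH3 control peptide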
# * = called active by the depositor; ? = inconclusive; nt = no result shown. A selection: hits, their analogues and other compounds. The true share with any hit is near 1.5%.
SMILES,MCL1-BIM inh,GLD-1 RNA inh,MEX-5 binding,EBV gp42 block,eLon inh,Bcl-xL primary,BCLXL inh confirm,MCL1 inh confirm
Cc1onc(-c2ccccc2)c1C(=O)OCC(=O)NC(=O)c1ccccc1,5,6,0,nt,-8,6,nt,nt
Cc1ccsc1C(=O)NCC(c1cccs1)N1CCOCC1 (stereo not given),nt,nt,nt,nt,8,nt,nt,nt
Cn1c(N)c(C(=O)CSc2nnc(C3CC3)n2-c2ccccc2)c(=O)n(C)c1=O,58*,1,nt,nt,-11,3,4,5
Cc1cccc(C(C)(C)C)c1OCCn1ccnc1,-2,3,-9,-17,-10,-1,nt,nt
Cc1nn(-c2ccccc2)c(N2CCCC2)c1/C=N/O,5,0,1,0,2,4,nt,nt
Cc1nnc(SCC(=O)Nc2sccc2C#N)s1,53*,8,1,nt,-6,29,20,22
CCN1CCn2c3c(c4cc(Cl)ccc42)CCCC31 (stereo not given),-5,6,-1,-8,4,4,nt,nt
CCN1C=CC2=C(C#N)C(N)C(C#N)(C#N)C(c3ccccc3C(F)(F)F)C2C1 (stereo not given),110*,76*,-32*,34,5,106*,50*,64*
COc1ccccc1OCc1nnc(SCC(=O)NCc2ccco2)n1Cc1ccco1,46*,2,-1,40,-17,9,15,38
CC1C2C(C)N(C)C(=O)N(C)C2N(C)C(=O)N1C (stereo not given),85*,41*,-40*,65*,7,81*,74*,90*
COc1ccc2cc(C#N)c(N3CCOCC3)nc2c1,5,-5,-11,nt,-11,8,nt,nt
O=C1OC(/C(=C\Nc2ccc(F)cc2F)[N+](=O)[O-])c2ccccc21 (stereo not given),2,5,-2,-2,-6,8,nt,nt
COC(=O)c1ccc(N)c(N=CC2=C(O)CC(C)(C)CC2=O)c1,89*,73*,1,-18,-62,87*,7,15
Cc1ccc(OCCNC(=O)c2ccc3ccccc3n2)cc1,5,12,0,nt,0,7,nt,nt
COc1ccc(/C=N/NC(=O)c2nnn(-c3nonc3N)c2-c2cccs2)c(OC)c1,-6,-9,-2,nt,2,2,nt,nt
Cc1ccc2nc(-c3ccc(-c4cccc(Cl)c4)cc3)c(NCc3ccccc3)n2c1,78*,1,4,nt,-4,50*,24,19
CCOC(=O)C1CCN(C(=O)c2cc3c(=O)n4ccccc4nc3n2C)CC1,85*,21,-4,-8,-4,67*,-27,-31
COCCSc1nc2c(c(=O)[nH]c(=O)n2C)n1CCC(C)C,3,-2,-1,-19,7,1,nt,nt
CCN(CC)S(=O)(=O)c1ccc(C(=O)Nc2nnc(NC(=S)Nc3ccccc3)s2)cc1,5,12,3,-11,5,10,nt,nt
C=CC[N+]1(CC#CCOC(c2ccccc2)c2ccccc2)CCOCC1,5,4,1,-2,-9,0,nt,nt
O=C1C2C(C(=O)N1/N=C/c1cc([N+](=O)[O-])c(O)cc1O)C1C=CC2C12CC2 (stereo not given),48*,-1,-9,16,4,13,18,59*
CC(=O)Nc1ccc(NC2=C(Cl)C(=O)c3ccccc3C2=O)cc1,nt,nt,-3,3,nt,nt,nt,nt
CCOC(=O)c1ccc(Nc2nc(C)nc3c2nnn3Cc2ccccc2)cc1,5,10,-1,nt,0,5,nt,nt
Cn1c(-c2ccc([N+](=O)[O-])cc2)nc2ccccc21,-5,6,1,-12,5,3,nt,nt
O=C(Nc1ccc(F)cc1)c1cc(-c2ccccc2)no1,0,6,2,-2,-2,-3,nt,nt
SMILES,MCL1-BIM inh,GLD-1 RNA inh,MEX-5 binding,EBV gp42 block,eLon inh,Bcl-xL primary,BCLXL inh confirm,MCL1 inh confirm
CN(Cc1nc2ccccc2c(=O)[nH]1)C(=O)c1ccc(NC(=O)CSc2nnnn2C)cc1,44*,5,nt,nt,-4,1,1,0
CCOc1ccc(N/C(=C(/C(Cl)=C(Cl)Cl)[N+](=O)[O-])n2cncn2)cc1,93*,55*,-49*,28,nt,92*,121*,156*
CCCN=C1N/C(=C\c2ccco2)C(=O)N1c1ccccc1,11,20,-2,-4,0,9,nt,nt
CCOC(=O)c1c[nH]c2nc(C)ccc2c1=O,85*,61*,-47*,46,15,78*,70*,89*
COC(=O)CCCC1=CC2=CC(=O)C(C)(OC(=O)c3cccs3)C(=O)C2=CN1C1CC1 (stereo not given),16,3,-4,-4,25,16,nt,nt
COc1ccc(C(=O)n2nnc3ccccc32)cc1OC,1,-8,nt,-1,-2,-4,nt,nt
O=C1/C(=C/c2ccco2)SC(=S)N1C1CCS(=O)(=O)C1 (stereo not given),67*,18,-1,2,4,30,14,18
O=C(O)c1cccc2c1C(=O)c1ccc(N3CCCC3)cc1S2(=O)=O,131*,80*,nt,nt,48*,112*,104*,122*
COc1cc2cc(C)c(SCC(=O)N3CCOCC3)nc2cc1OC,56*,33*,2,1,-4,53*,10,16
O=C(O)c1ccc(N=Nc2c(O)ccc3ncccc23)cc1,51*,3,-10,nt,22,18,40*,59*
Cc1ccc(-c2nn(-c3ccccc3)cc2/C=C2\SC(=S)N(CC(=O)O)C2=O)cc1,70*,-4,1,22,-12,8,16,10
Cc1ncc([N+](=O)[O-])n1CC(=O)Nc1ccc(F)c(Cl)c1,11,-7,2,nt,-5,2,nt,nt
O=C(CSc1ccccn1)Nc1ccc2c(c1)C(=O)c1ccccc1C2=O,55*,4,-2,52*,2,14,29,60*
CCc1cccc(C)c1NC(=O)c1ccccc1,-1,6,-4,1,-1,-1,nt,nt
